In test [1] the test system is HACAT. Nature of the test: qHTS assay to identify novel small-molecules to repurpose for Merkel cell carcinoma treatment (AID 1296009). Also: nearly all actives have a fitted effect of over 60% in size. The note with it: MCC and control cell lines, CellTiter-Glo viability, 72 h. Put shortly:
(§1)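 Cells were incubated with compound for 72 hr at 37 degree celsius before CellTiter-Glo addition. Luminescence was normalized with no-cell wells as full cytotoxicity and DMSO as baseline.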
For orientation: qHTS replaces the single test concentration by a dilution series.

The test system of a further test is TAB165. In words: qHTS profiling for inhibitors of Plasmodium falciparum proliferation (AID 504749). Also: nearly all actives have a fitted effect of over 60% in size. The note with it: P. falciparum in erythrocytes, SYBR Green DNA, 72 h; series mostly up to 28.7 µM. Put shortly:
(§2)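 Readout was DNA-dye fluorescence from lysed cultures, ex 485/em 535 nm. Parasitized red cells had grown 72 h with compound; data scaled between 0.29 uM artemisinin and DMSO wells and corrected using vehicle-only plates.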

The next test relates to CRL-7250. In words: Cytotoxic Profiling of Annotated Libraries Using Quantitative High-Throughput Screening (AID 1296008). Also: nearly all actives have a fitted effect of over 60% in size. As to max response: % is scaled to controls: 0 for no effect and ±100 for the full control effect. The note with it: Five cell lines viability, CellTiter-Glo ATP luminescence, 48-72 h; max response: stronger effect = lower value. Put shortly: (§3)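 Cells exposed to compounds for 48 or 72 hr at 37 degrees Celsius. Viability read as ATP-coupled luminescence with CellTiter-Glo after 10 min at room temperature.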
A general note: In ATP-based viability assays light output follows the ATP content of the culture.

The next test concerns HEK293. The test is described as above. The note with it: Five cell lines viability, CellTiter-Glo ATP luminescence, 48-72 h; max response: stronger effect = lower value. Put shortly:
as §3

For test [2], the system named is HaCat. Described as above. The note with it: Five cell lines viability, CellTiter-Glo ATP luminescence, 48-72 h; max response: stronger effect = lower value. Put shortly: as §3
The test system of another test is KB-3-1. The description is as above. The note with it: Five cell lines viability, CellTiter-Glo ATP luminescence, 48-72 h; max response: stronger effect = lower value. Put shortly: as §3
The test system of test [3] is NIH3T3. The description is as above. The note with it: Five cell lines viability, CellTiter-Glo ATP luminescence, 48-72 h; max response: stronger effect = lower value. Put shortly:
as §3

A further test deals with HEK293T. Nature of the test: qHTS assay to identify novel small-molecules to repurpose for Merkel cell carcinoma treatment (AID 1296009). Also: nearly all actives have a fitted effect of over 60% in size. The note with it: MCC and control cell lines, CellTiter-Glo viability, 72 h; at 44.8 µM (top of the series) unless noted. Put shortly: as §1
The test system of the next test is MCC-13. The description is as above. The note with it: MCC and control cell lines, CellTiter-Glo viability, 72 h; series mostly up to 46 µM. Put shortly: as §1
The next test deals with MCC-26. Described as above. The note with it: MCC and control cell lines, CellTiter-Glo viability, 72 h; series mostly up to 46 µM. Put shortly:
as §1

The next test deals with MKL-1. The description is as above. The note with it: MCC and control cell lines, CellTiter-Glo viability, 72 h; series mostly up to 46 µM. Put shortly: as §1
For a further test, the system named is MKL-2. The description is as above. The note with it: MCC and control cell lines, CellTiter-Glo viability, 72 h; series mostly up to 46 µM. Put shortly: as §1
The next test deals with UISO. Described as above. The note with it: MCC and control cell lines, CellTiter-Glo viability, 72 h; series mostly up to 46 µM. Put shortly:
as §1

A further test deals with WaGa. The test is described as above. The note with it: MCC and control cell lines, CellTiter-Glo viability, 72 h; series mostly up to 46 µM. Put shortly: as §1
A further test relates to C33A. In words: Primary qHTS to identify gynecologic anti-cancer compounds using libraries of approved drugs and bioactive compounds (AID 1345084). Also: nearly all actives have a fitted effect of over 55% in size. The note with it: Gynecologic cancer cell panel viability, ATPlite luminescence, 48 h; series mostly up to 57.5 µM. Put shortly:
(§4)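 Five-point cytotoxicity, 48 h drug exposure at 37 C, 5% CO2, on cells seeded 16 h beforehand. ATP content read by ATPlite luminescence.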

The next test has as its system CAOV3. The description is as above. The note with it: Gynecologic cancer cell panel viability, ATPlite luminescence, 48 h; series mostly up to 57.5 µM. Put shortly:
as §4

Another test relates to CASKI. The description is as above. The note with it: Gynecologic cancer cell panel viability, ATPlite luminescence, 48 h; series mostly up to 57.5 µM. Put shortly: as §4
For the next test, the system named is Es-2. The description is as above. The note with it: Gynecologic cancer cell panel viability, ATPlite luminescence, 48 h; series mostly up to 57.5 µM. Put shortly:
as §4

A further test relates to W2. Nature of the test: qHTS profiling for inhibitors of Plasmodium falciparum proliferation (AID 504749). Also: nearly all actives have a fitted effect of over 60% in size. The note with it: P. falciparum in erythrocytes, SYBR Green DNA, 72 h; series mostly up to 28.7 µM. Put shortly: as §2
Test [4] relates to NIH3T3. In words: qHTS assay to identify novel small-molecules to repurpose for Merkel cell carcinoma treatment (AID 1296009). Also: nearly all actives have a fitted effect of over 60% in size. The note with it: MCC and control cell lines, CellTiter-Glo viability, 72 h; at 44.8 µM (top of the series) unless noted. Put shortly: as §1
Where [5] appears, read: at 44.8 µM (top of the series) unless noted.

Where “and” joins values, the source holds several entries; their conditions need not be identical. Equal values may be shown once. Results filed as inconclusive are left out. Unmarked numbers belong to inactive results. Calls of active or inactive are those of the source. Calls follow the shape of the dose curve; as a rule, active = well fitted curve in the direction sought with a large enough effect; inconclusive = small, poorly fitted or top-dose-only effect, or another doubt; inactive = no such curve, though single readings can be large; an effect the other way counts as inactive or inconclusive.
Potency is read from the fitted curve at half-maximal effect.

With `Cc1nc2n(c(=O)c1CCN1CCC(c3noc4cc(F)ccc34)CC1)CCC[C@H]2O`, the compound was classed as inactive in the test on HACAT [1] (at 17.4 µM (top of the series)) and with HACAT [1] (at 44.8 µM (top of the series)).

`OCc1ccccc1O`: the Potency result with TAB165, in the test with MCC-13, in the test with MCC-26, in the test with MKL-1, in the test with MKL-2 and in the test on UISO was “inactive” in each case. The Potency result in the test with WaGa, with C33A, in the test on CAOV3, in the test on CASKI and in the test with Es-2 was “inactive” throughout. For the same compound, the max response with CRL-7250 is 2.81%; in the test with HaCat [2], -18.5%; in the test on KB-3-1, -3.85%; in the test with NIH3T3 [3] it was 3.42%. The call in the test on HEK293 and with HEK293T was inactive.

For the compound `CC[N+](CC)(CCNC(=O)C(=O)NCC[N+](CC)(CC)Cc1ccccc1Cl)Cc1ccccc1Cl`, the results for the Potency in the test on TAB165 and in the test with W2 were 1260 nM (active) and 1200 nM (active), respectively. Moreover, the compound was classed as inactive in the test on CRL-7250. Besides, the max response with HEK293 is 2.37%; in the test on HaCat [2] it was -1.93%; in the test with KB-3-1, -5.89%; in the test on NIH3T3 [3], 3.32%. For the same compound, the Potency result in the test on MCC-13, with MCC-26, with MKL-1, with MKL-2, with UISO and in the test on WaGa was “inactive” each time. Further, the Potency result with C33A, in the test on CAOV3, in the test with CASKI and in the test on Es-2 was “inactive” throughout.

With `CCC(C(=O)OCCN(CC)CC)c1ccccc1` (stereo not drawn), the Potency entry in the test on TAB165, in the test on MCC-13, in the test on MCC-26, in the test with MKL-1, in the test with MKL-2 and in the test with UISO was “inactive” in each case. The Potency entry with WaGa, in the test on C33A, in the test with CASKI and with Es-2 was “inactive” each time. In addition, the Potency in the test with W2 is 15100 nM (active). Further, the compound was classed as inactive in the test with CRL-7250, with HaCat [2] and in the test with HACAT [1] (setting [5]). Besides, the max response in the test with HEK293 was 3.62%; in the test on KB-3-1, -12.7%; with NIH3T3 [3] it was -17.3%.

With `O=C1OCCN1/N=C/c1ccc([N+](=O)[O-])o1`, the results for the Potency with TAB165 and in the test on W2 were 11200 nM (active) and 15100 nM (active), respectively. Further, the max response with CRL-7250 is -8.39%; in the test with HEK293 it was -25%; in the test with KB-3-1 it was -3.42%. Besides, the compound was classed as inactive in the test on HaCat [2], in the test on NIH3T3 [3], with HACAT [1] (setting [5]) and in the test with NIH3T3 [4]. The Potency result with MCC-13, in the test with MCC-26, in the test on C33A, with CAOV3, with CASKI and in the test with Es-2 was “inactive” throughout.

For the compound `O=c1ccc2ccccc2o1`, the Potency result in the test on TAB165, with W2, with MCC-13, in the test with MCC-26, with MKL-1 and in the test with MKL-2 was “inactive” throughout. In addition, the Potency entry with UISO, in the test with WaGa, with C33A, with CASKI and in the test with Es-2 was “inactive” in each case. The compound was called inactive with CRL-7250, with HEK293, with NIH3T3 [3], in the test with HEK293T and with NIH3T3 [4]. Moreover, the max response was -0.31% with HaCat [2] and -9.75% in the test on KB-3-1.

As for `Oc1ccc(O)cc1`, the Potency is 12000 nM (active) in the test on W2, 5310 nM (active) in the test with MKL-1, 4730 nM (active) in the test on MKL-2 and 1880 nM (active) in the test with WaGa. For the same compound, the call with CRL-7250, in the test with HaCat [2] and in the test with HACAT [1] (setting [5]) was inactive. Moreover, the max response was -16.2% with HEK293, -4.96% in the test with KB-3-1 and -10.8% with NIH3T3 [3]. Besides, the Potency entry with MCC-13, in the test with MCC-26, with C33A, with CAOV3, in the test with CASKI and with Es-2 was “inactive” each time.

On to `COCc1c(C(C)C)nc(C(C)C)c(/C=C/[C@@H](O)C[C@@H](O)CC(=O)O)c1-c1ccc(F)cc1`, for which the Potency entry in the test with TAB165 and in the test with CASKI was “inactive” throughout. Besides, the Potency in the test with CRL-7250 is 59.6 nM (active); with HEK293 it was 531 nM (active); with HaCat [2], 841 nM (active); in the test with KB-3-1, 1840 nM (active); in the test on NIH3T3 [3], 2.37 µM (active); in the test with MCC-13, 1190 nM (active). Besides, the Potency in the test with MKL-1 was 750 nM (active); in the test on UISO it was 473 nM (active); with WaGa it was 1060 nM (active); with CAOV3 it was 7080 nM (active).

In the case of `CC1(C)OC[C@@H](COC(=O)CCc2ccc(OC[C@@H](O)CNCCNC(=O)N3CCOCC3)cc2)O1`, the compound was called inactive with CRL-7250, in the test with HEK293 and with HEK293T. For the same compound, the max response was 3.95% with HaCat [2]; -12.4% and -13.1% in the test with KB-3-1; 4.95% in the test on NIH3T3 [3]. Further, the Potency result in the test on MCC-13, in the test on MCC-26, with MKL-1, with MKL-2, in the test with UISO and with WaGa was “inactive” each time. Also, the Potency result with C33A, in the test on CAOV3, in the test with CASKI and in the test with Es-2 was “inactive” each time.

On to `CC(C)n1nc(-c2cc3cc(O)ccc3[nH]2)c2c(N)ncnc21`, for which the Potency in the test with CRL-7250 is 376 nM (active) and 461 nM (active); in the test on HEK293 it was 1.33 µM (active) and 1.46 µM (active); in the test on HaCat [2] it was 23100 nM (active); with KB-3-1, 1300 nM (active); in the test with NIH3T3 [3], 2.37 µM (active) and 1.16 µM (active); in the test on MCC-13 it was 16800 nM (active). The Potency is 11900 nM (active) in the test with MCC-26; 10600 nM (active) in the test with MKL-1; 8410 nM (active) in the test on MKL-2; 9440 nM (active) with UISO; 2990 nM (active) in the test on WaGa; 794 nM (active) with C33A. Moreover, the Potency with CAOV3 was 1580 nM (active); in the test with CASKI, 8.91 µM (active) and 15.8 µM (active); in the test with Es-2, 3.16 µM (active) and 2.24 µM (active).

For `C[C@]12CCC(=O)C=C1CC[C@H]1[C@@H]3CC[C@](O)(C(=O)CO)[C@@]3(C)C[C@H](O)[C@@]12F`, the Potency result in the test with TAB165, in the test with W2, in the test with MCC-13, in the test with MCC-26, with MKL-1 and in the test on MKL-2 was “inactive” throughout. Besides, the Potency result in the test with UISO, in the test with WaGa, in the test with C33A, in the test on CAOV3, in the test with CASKI and in the test on Es-2 was “inactive” throughout. Moreover, the max response in the test on CRL-7250 is -14.8%; in the test on HEK293, -5.58%; in the test with HaCat [2], -3.35%; in the test on KB-3-1, 18.3% and -1.2%. Also, the outcome with NIH3T3 [3] and in the test with NIH3T3 [4] was inactive.

Values taken from PubChem BioAssay (NCATS).
